# PubChem BioAssay (NCATS)
# Results filed as inconclusive are left out. A call without a number means that no potency is given here. Activity calls are given as the source filed them. Unless noted, calls follow the shape of the full dose curve.
# Assays:
# [1] = molecular target: Peroxisome proliferator-activated receptor delta (Homo sapiens) (UniProt Q03181); test: qHTS assay for small molecule agonists of peroxisome proliferator-activated receptor delta signaling (AID 588534)
# Method in brief: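 Reporter cells were plated and held 5 hrs at 37 C before compounds were added. After 18 hrs at 37 C, CCF4 dye was loaded for 2 hrs at RT and fluorescence measured.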
# [2] = qHTS assay for environmental chemicals that activate the Aryl hydrocarbon Receptor (AhR) signaling pathway (AID 651777; active = well fitted curve in the direction sought with a large enough effect; an effect the other way counts as inactive or inconclusive; also: nearly all actives have a fitted effect of over 15% in size; also: potency is read from the fitted curve at half-maximal effect); details: 1A2-DRE human hepatoma cells, luciferase, 24 h; activation: stronger effect = higher value
# Method in brief: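 Measured luciferase activity, read 30 min after One-Glo addition at room temperature, from human hepatoma cells bearing a dioxin response element–CYP1A2 promoter reporter and exposed to compound for 24 hr at 37 C.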
# [3] = qHTS assay for small molecule antagonists of peroxisome proliferator-activated receptor delta signaling (AID 588535; active = well fitted inhibition curve with a large enough effect in the signal ratio, with a control signal flat, not every such curve was filed as active; the % refers to the signal ratio;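 as to max response: cells co-treated with a PPAR-delta agonist as stimulator during compound exposure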); details: HEK293T PPARd-UAS-bla, beta-lactamase FRET ratio, 18 h; 460 nm channel
# Method in brief: (§1)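 Cell-based beta-lactamase assay in antagonist mode: 4000 HEK293T PPAR-delta-UAS-bla cells per well, 5 hr preincubation then 18 hr compound incubation at 37 C. IC50 obtained by Hill equation fitting.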
# [4] = molecular target: Peroxisome proliferator-activated receptor delta (Homo sapiens) (UniProt Q03181); test: as above
# Method in brief: as §1
# [5] = molecular target: Peroxisome proliferator-activated receptor gamma (Homo sapiens) (UniProt P37231); test: qHTS assay for small molecule agonists of peroxisome proliferator-activated receptor gamma signaling (AID 588536; active = well fitted curve in the direction sought with a large enough effect in the signal ratio, with a control signal flat, not every such curve was filed as active; the % refers to the signal ratio)
# Method in brief: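 PPAR-gamma-UAS-bla HEK293 cells in medium with 1% charcoal/dextran-treated FBS were exposed to compounds for 16 h at 37 C. Beta-lactamase activity was read with CCF4 substrate (405 nm excitation, 460/530 nm emission).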
# [6] = molecular target: Peroxisome proliferator-activated receptor gamma (Homo sapiens) (UniProt P37231); test: qHTS assay for small molecule antagonists of peroxisome proliferator-activated receptor gamma signaling (AID 588537; active = well fitted inhibition curve with a large enough effect in the signal ratio, with a control signal flat, not every such curve was filed as active; the % refers to the signal ratio;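 also: reporter cells co-stimulated with 50 nM rosiglitazone agonist during compound treatment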)
# Method in brief: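 Inhibitors of agonist-stimulated UAS-bla reporter activity were sought in HEK293 cells; rosiglitazone (50 nM) defined full signal and DMSO baseline. Curves fitted to Hill model gave IC50 and efficacy.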
# [7] = qHTS assay for small molecule agonists of retinoid X receptor alpha signaling (AID 588544); details: HEK293T RXRa-UAS-bla, beta-lactamase reporter, 18 h; 530 nm emission
# [8] = molecular target: Retinoic acid receptor RXR-alpha (Homo sapiens) (UniProt P19793); test: as above
# [9] = molecular target: Thyroid hormone receptor beta (Homo sapiens) (UniProt P10828); test: qHTS assay for small molecule agonists of thyroid hormone receptor beta signaling (AID 588545)
# Method in brief: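 TR-UAS-bla-GripTite HEK 293 cells in medium with 2% charcoal/dextran FBS, 0.1 mM NEAA and 1 mM sodium pyruvate were treated with titrated compounds for 18 hrs at 37 C. Beta-lactamase reporter was read with CCF4 dye (ex 405, em 460/530 nm); EC50 from Hill fits.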
# [10] = qHTS assay for small molecule agonists of the antioxidant response element (ARE) signaling pathway (AID 651741; active = well fitted activation curve with a large enough effect in the signal ratio; the % refers to the signal ratio; also: potency is read from the fitted curve at half-maximal effect)
# Method in brief: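 Seeding 2,000 ARE-bla HepG2 cells per well preceded a 5 h incubation at 37 C/5% CO2 and a 16 h compound exposure at 37 C. Beta-lactamase reporter activity was then quantified by fluorescence after 2 h with LiveBLAzer B/G FRET substrate.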
# [11] = qHTS assay for small molecule activators of the p53 signaling pathway (AID 651743; active = well fitted activation curve with a large enough effect in the signal ratio, not every such curve was filed as active; the % refers to the signal ratio; also: series mostly up to about 92 µM); details: HCT-116 p53RE-bla, beta-lactamase FRET ratio, 16 h; activation: stronger effect = higher value
# Method in brief: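 Screen for p53 pathway agonists uses stably transfected p53RE-bla HCT-116 cells, 4,000 per well, treated 16 h at 37 C with compounds in DMSO.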
# [12] = molecular target: Peroxisome proliferator-activated receptor alpha (Homo sapiens) (UniProt Q07869); test: qHTS assay for small molecule agonists of the peroxisome proliferator-activated receptor alpha (PPARalpha) signaling pathway (AID 651778; active = well fitted curve in the direction sought with a large enough effect; an effect the other way counts as inactive or inconclusive); details: PathHunter PPARalpha complementation, chemiluminescence, 6 h; max response: stronger effect = higher value
# Method in brief: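 Chemiluminescence from complemented enzyme reported PPARalpha activation in cells after 6 hr of compound treatment at 37 C. The detection reagent was incubated for 60 min at room temperature, and compounds were scored as agonists.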
# [13] = qHTS assay for small molecule agonists of the antioxidant response element (ARE) signaling pathway measured by Nrf2-dependant transcriptional activity (AID 720636; active = well fitted curve in the direction sought with a large enough effect in the repeat runs; an effect the other way counts as inactive or inconclusive;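 also: HepG2 cells with an ARE-driven luciferase reporter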)
# Method in brief: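 In HepG2 cells engineered with an Nrf2-responsive luciferase gene, ARE induction was quantified as luminescence after 16 hr compound treatment at 37 C.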
# [14] = qHTS assay for small molecule agonists of the antioxidant response element (ARE) signaling pathway measured by Nrf2-dependant transcriptional activity - cell viability counter screen (AID 720653; active = well fitted curve in the direction sought with a large enough effect in the repeat runs; an effect the other way counts as inactive or inconclusive); details: ARE-bla HepG2 viability, CellTiter-Glo ATP luminescence, 16 h; max response: stronger effect = lower value
# Method in brief: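 Cytotoxicity counter screen: intracellular ATP quantified by CellTiter-Glo luminescence in the same ARE-bla HepG2 plates, after 16 h compound exposure and a 2 h beta-lactamase substrate step.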
# [15] = qHTS assay for cell viability of the p53RE-bla HCT-116 cell line (AID 743292; active = well fitted curve in the direction sought with a large enough effect; an effect the other way counts as inactive or inconclusive; also: nearly all actives have a fitted effect of over 55% in size)
# Method in brief: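 Intracellular ATP of p53RE-bla HCT-116 cells measured by luciferase luminescence following 16 h compound incubation at 37 C; DMSO-only wells served as vehicle controls.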
# [16] = qHTS assay for cell viability of HEK293 cells (AID 743288; active = well fitted curve in the direction sought with a large enough effect; an effect the other way counts as inactive or inconclusive; also: nearly all actives have a fitted effect of over 50% in size); details: ATP luminescence (CellTiter-Glo), 18 h; max response: stronger effect = lower value
# Method in brief: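 Luminescent ATP quantitation served as the viability read-out. Cells (parental HEK293, 2,000/well) received compounds after at least 5 h at 37 C and were exposed for 18 h before a 30 min room-temperature reagent step.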
# Chain of Peroxisome proliferator-activated receptor delta (Homo sapiens) (Q03181 whole entry, looked up): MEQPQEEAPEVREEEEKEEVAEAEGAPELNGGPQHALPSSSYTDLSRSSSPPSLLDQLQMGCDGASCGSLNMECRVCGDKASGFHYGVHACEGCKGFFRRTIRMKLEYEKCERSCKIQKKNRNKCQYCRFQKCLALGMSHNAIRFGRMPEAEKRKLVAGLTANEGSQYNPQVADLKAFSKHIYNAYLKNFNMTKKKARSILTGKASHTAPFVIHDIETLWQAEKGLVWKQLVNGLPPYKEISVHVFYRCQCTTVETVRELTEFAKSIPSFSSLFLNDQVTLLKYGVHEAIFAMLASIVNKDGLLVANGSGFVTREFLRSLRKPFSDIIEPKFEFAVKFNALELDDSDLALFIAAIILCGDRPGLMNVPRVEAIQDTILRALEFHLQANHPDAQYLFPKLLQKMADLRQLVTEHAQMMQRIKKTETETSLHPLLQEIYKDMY
# Chain of Peroxisome proliferator-activated receptor gamma (Homo sapiens) (P37231 whole entry, looked up): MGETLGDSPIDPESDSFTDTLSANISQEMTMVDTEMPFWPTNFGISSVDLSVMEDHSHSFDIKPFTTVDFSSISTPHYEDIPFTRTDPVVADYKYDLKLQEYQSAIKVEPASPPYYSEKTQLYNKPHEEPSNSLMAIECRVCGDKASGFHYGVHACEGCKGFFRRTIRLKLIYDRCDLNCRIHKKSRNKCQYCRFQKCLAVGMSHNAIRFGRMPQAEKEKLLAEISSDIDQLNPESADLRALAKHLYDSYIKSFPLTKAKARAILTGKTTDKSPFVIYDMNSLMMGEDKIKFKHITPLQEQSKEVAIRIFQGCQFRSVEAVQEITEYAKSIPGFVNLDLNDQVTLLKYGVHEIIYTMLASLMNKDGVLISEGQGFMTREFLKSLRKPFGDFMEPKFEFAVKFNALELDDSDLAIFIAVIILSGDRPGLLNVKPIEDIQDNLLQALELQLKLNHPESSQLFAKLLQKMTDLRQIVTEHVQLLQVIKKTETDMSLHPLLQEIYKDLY
# Chain of Thyroid hormone receptor beta (Homo sapiens) (P10828 whole entry, looked up): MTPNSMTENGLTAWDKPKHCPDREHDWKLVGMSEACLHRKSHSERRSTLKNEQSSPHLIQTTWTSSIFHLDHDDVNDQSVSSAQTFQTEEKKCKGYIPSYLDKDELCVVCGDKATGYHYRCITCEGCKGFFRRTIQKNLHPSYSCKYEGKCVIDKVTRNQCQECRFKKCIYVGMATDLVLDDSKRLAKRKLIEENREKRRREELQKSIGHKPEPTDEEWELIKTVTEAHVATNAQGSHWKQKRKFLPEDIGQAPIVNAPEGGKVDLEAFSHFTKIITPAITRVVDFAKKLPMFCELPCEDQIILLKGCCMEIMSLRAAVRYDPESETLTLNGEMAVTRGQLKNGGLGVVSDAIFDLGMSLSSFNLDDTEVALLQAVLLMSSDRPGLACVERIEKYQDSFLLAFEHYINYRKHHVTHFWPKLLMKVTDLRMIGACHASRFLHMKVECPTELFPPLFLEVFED
# Chain of Peroxisome proliferator-activated receptor alpha (Homo sapiens) (Q07869 whole entry, looked up): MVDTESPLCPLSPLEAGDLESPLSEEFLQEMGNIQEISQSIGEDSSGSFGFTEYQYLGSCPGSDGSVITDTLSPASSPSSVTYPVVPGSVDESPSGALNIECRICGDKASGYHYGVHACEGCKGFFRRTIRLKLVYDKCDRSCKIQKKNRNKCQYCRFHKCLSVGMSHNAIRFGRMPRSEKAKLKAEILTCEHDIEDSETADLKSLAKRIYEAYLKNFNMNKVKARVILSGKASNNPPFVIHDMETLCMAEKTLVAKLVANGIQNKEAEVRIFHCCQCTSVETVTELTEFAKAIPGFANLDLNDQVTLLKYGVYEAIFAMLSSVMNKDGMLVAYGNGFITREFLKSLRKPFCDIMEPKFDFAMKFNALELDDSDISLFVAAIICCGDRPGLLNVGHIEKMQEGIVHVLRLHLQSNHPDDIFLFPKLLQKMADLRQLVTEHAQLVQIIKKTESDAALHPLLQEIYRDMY
# Chain of Retinoic acid receptor RXR-alpha (Homo sapiens) (P19793 whole entry, looked up): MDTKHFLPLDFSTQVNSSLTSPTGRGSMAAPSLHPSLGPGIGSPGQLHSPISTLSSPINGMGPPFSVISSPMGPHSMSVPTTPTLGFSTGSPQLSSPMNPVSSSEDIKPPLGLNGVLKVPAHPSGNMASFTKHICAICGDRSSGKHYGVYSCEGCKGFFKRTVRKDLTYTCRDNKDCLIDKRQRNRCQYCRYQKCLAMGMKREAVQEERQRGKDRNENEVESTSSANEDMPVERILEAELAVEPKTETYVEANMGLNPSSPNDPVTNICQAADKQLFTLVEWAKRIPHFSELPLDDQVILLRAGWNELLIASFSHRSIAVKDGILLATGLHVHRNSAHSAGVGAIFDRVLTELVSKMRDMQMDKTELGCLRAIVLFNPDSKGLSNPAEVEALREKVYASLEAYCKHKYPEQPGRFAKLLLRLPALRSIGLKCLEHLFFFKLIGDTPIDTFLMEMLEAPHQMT
structure (smiles),measurement,setting,value
O=C(Nc1ccccc1)c1ccccc1O,outcome,[1],inactive
same,Potency,[2],44.7 µM (active)
CC(C)[C@H](C(=O)O[C@H](C#N)c1cccc(Oc2ccccc2)c1)c1ccc(Cl)cc1,outcome,[1],inactive
same,max response,[3],2%
same,Potency,[4],inactive
same,Potency,[5],inactive
same,Potency,[6],inactive
same,max response,[7],-3.66%
same,Potency,[8],inactive
same,Potency,[9],inactive
same,Potency,[10],61.1 µM (active)
same,activation,[11],-0.0449% (inactive)
same,activation,[2],0.849% (inactive)
same,max response,[12],0.0129% (inactive)
same,Potency,[13],inactive
same,max response,[14],6.41% (inactive)
same,Potency,[15],inactive
CC(C)O,outcome,[1],inactive
CC(=O)c1ccccc1[N+](=O)[O-],outcome,[1],inactive
CC(=O)OC(C)(C)C1CC=C(C)CC1 (stereo not drawn),outcome,[1],inactive
CC(C)C(C(=O)OC(C#N)c1cccc(Oc2ccccc2)c1)c1ccc(Cl)cc1 (stereo not drawn),outcome,[1],inactive
same,max response,[3],-0.258%
same,Potency,[4],inactive
same,Potency,[5],inactive
same,Potency,[6],inactive
same,Potency,[9],inactive
same,activation,[11],0.961% (inactive)
same,activation,[2],2.62% (inactive)
same,max response,[12],0.669% (inactive)
same,Potency,[13],inactive
same,max response,[14],-14.8% (inactive)
same,max response,[16],-26.6% (inactive)
same,Potency,[15],inactive
